Assay results from the supplement of paper PMC11219838.

test system: Caenorhabditis elegans L1 (N2); assay: survival and reproduction score of C. elegans L1 (0: 0-10 living worms, 1: 11-20, 2: 21-50, 3: >50, 4: overgrown) (score 0-4); higher = more worms, less nematicidal, active = 1 or less; extreme values may be limits of the assay; details: 60 µM; 6 days; temperature: 20 °C
Summary of the method: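 Synchronized C. elegans N2 L1s (about 20 per well) were grown in 96-well plates in liquid NGM with E. coli HB101 and compound at 60 µM final (0.6% v/v DMSO), shaken sealed at 200 rpm and 20 °C for 6 days. The ordinal score for survival and reproduction counted living worms per well under a dissection microscope. The scale ran 0 (0–10 worms) to 4 (overgrown, starved), averaged over two biological replicates.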

Row | Compound | survival and reproduction score
1 | COc1ccc(-c2nnc(SCC(=O)Nc3ccc(Br)c(C)c3)o2)cc1 | 4 (inactive)
2 | O=C(CSc1nnc(-c2ccccc2)o1)Nc1cccc(C(F)(F)F)c1 | 4 (inactive)
3 | COc1cccc(-c2noc(COc3ccc(Cl)cc3)n2)c1 | 4 (inactive)
4 | Clc1cccc(-c2nc(-c3ccncc3)no2)c1 | 0 (active)
5 | CC(C)C(=O)Nc1ccccc1-c1nc(-c2ccccc2)no1 | 4 (inactive)
6 | O=C(Nc1ccccc1-c1nc(-c2ccncc2)no1)c1ccccc1Cl | 4 (inactive)
7 | Cc1ccc(C)c(OCc2nc(-c3ccccc3Cl)no2)c1 | 4 (inactive)
8 | Cc1ccc(-c2noc(-c3ccc(C)cc3Cl)n2)cc1 | 4 (inactive)
9 | COc1ccc(-c2nc(C3CCCCC3)no2)cc1 | 4 (inactive)
10 | CCN(Cc1ccccc1)C(=O)c1ccccc1-c1nc(-c2cccc(C)c2)no1 | 4 (inactive)
11 | Cc1cccc(NC(=O)CSc2nnc(-c3ccncc3)o2)c1C | 4 (inactive)
12 | COc1ccccc1-c1nnc(SCc2ccccc2C#N)o1 | 4 (inactive)
13 | CCCOc1ccc(-c2ccc(-c3nc(-c4cccnc4)no3)cc2)cc1 | 4 (inactive)
14 | COc1ccc(-c2noc(COc3ccc(Br)cc3)n2)cc1 | 2 (inactive)
15 | CCOC(=O)c1sc(NC(=O)CSc2nnc(-c3ccc(Cl)cc3)o2)c(C(=O)OCC)c1C | 4 (inactive)
16 | Cc1ccc(-c2nc(-c3cccc(C)c3)no2)cc1 | 1 (active)
17 | Cc1ccc(-c2noc(-c3ccco3)n2)s1 | 0 (active)
18 | Fc1ccccc1OCc1nc(-c2ccc(Cl)cc2)no1 | 4 (inactive)
19 | Cc1ccc(-c2nnc(SCC(=O)Nc3nccs3)o2)cc1 | 4 (inactive)
20 | Cc1ccc(OCc2nc(-c3cccnc3)no2)c(Br)c1 | 4 (inactive)

Row | Compound | survival and reproduction score
21 | O=S(=O)(CCC(F)=C(F)F)c1ncc(Cl)s1 [fluensulfone] | 4 (inactive)
22 | Brc1ccc(-c2noc(-c3ccco3)n2)o1 | 4 (inactive)
23 | Cc1cc(OCc2nc(-c3cccnc3)no2)c(C)cc1Br | 4 (inactive)
24 | Cc1ccc(NC(=O)CSc2nnc(-c3ccncc3)o2)cc1Cl | 4 (inactive)
25 | Cn1c(SCc2ccc(Cl)cc2)nnc1-c1ccco1 | 4 (inactive)
26 | Cc1ccc(-c2nc(-c3ccncc3)no2)c(Cl)c1 | 2 (inactive)
27 | Clc1ccc(-c2nc(-c3cccnc3)no2)c(Cl)c1 | 2 (inactive)
28 | Cc1cc(Br)ccc1OCc1nc(-c2ccccn2)no1 | 4 (inactive)
29 | CCCC(=O)Nc1ccccc1-c1nc(-c2ccccn2)no1 | 4 (inactive)
30 | COc1ccc(-c2noc(COc3ccc(C4CCCCC4)cc3)n2)cc1 | 4 (inactive)
31 | Clc1ccc(SCc2nc(-c3ccccn3)no2)cc1 | 0.5 (active)
32 | N#Cc1ccccc1NC(=O)CSc1nnc(-c2ccccc2)o1 | 4 (inactive)
33 | COc1cccc(NC(=O)c2ccccc2-c2nc(-c3ccccc3Cl)no2)c1 | 4 (inactive)
34 | Cc1ccc(-c2noc(-c3ccc(-n4nncc4C)cc3)n2)cc1 | 4 (inactive)
35 | Brc1ccccc1-c1nc(-c2ccccn2)no1 | 2 (inactive)
36 | Cc1ccc(-c2nnc(SCc3c(C)cc(C)cc3C)o2)cc1 | 4 (inactive)
37 | COc1ccc(-c2noc(-c3cccc(F)c3)n2)cc1 | 4 (inactive)
38 | COc1ccc(-c2noc(COc3ccccc3)n2)cc1 | 0 (active)
39 | Cc1ccc(OCc2nc(-c3ccccc3)no2)c(Br)c1 | 4 (inactive)
